Compound activity as filed in PubChem.
This is a sample that favours compounds with a hit; in the whole collection about 12% have one here.
Pf growth 48h – Primary qHTS for delayed death inhibitors of the malarial parasite plastid, 48 hour incubation; P. falciparum luciferase growth in erythrocytes, 48 h; AID 504832, 2011; 5.9% of 310,000 active; Potency, µM (top dose mostly 28.7 µM), actives largely listed as inhibitors
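A one-generation exposure of luciferase-tagged malaria parasites in RPMI 1640/Albumax erythrocyte culture, 37 C and 5% CO2. Inhibition is inferred from decreased luminescence after adding detection reagent.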
AmpC no deterg – qHTS Inhibitors of AmpC Beta-Lactamase (assay without detergent); AmpC nitrocefin hydrolysis, absorbance 480 nm, 0.0001% Triton; Potency, µM (highest dose often 57.1 µM), hits mostly inhibitors; 0.52% of 330,000 active; AID 485341, 2010; further: nearly all actives have a fitted effect of over 20% in size
Target sequence (P00811 whole entry, looked up): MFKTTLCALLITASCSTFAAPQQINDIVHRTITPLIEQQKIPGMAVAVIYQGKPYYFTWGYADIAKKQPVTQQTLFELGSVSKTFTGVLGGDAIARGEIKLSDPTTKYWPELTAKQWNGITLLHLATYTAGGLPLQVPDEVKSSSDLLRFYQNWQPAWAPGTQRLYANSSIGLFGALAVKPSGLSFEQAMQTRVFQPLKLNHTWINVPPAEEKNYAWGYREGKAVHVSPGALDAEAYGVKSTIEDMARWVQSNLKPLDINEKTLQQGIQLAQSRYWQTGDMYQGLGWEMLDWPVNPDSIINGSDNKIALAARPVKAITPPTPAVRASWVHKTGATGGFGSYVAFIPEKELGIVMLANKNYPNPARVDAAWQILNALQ
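20 mM phosphate pH 7.0 + 0.01% (detergent screen) or 0.0001% Triton X-100; 5.3 nM AmpC reagent; cpd preinc 15 min RT; nitrocefin (800 uM stock) to start; A480 q20 s × 4 min; Activity was normalised to no-enzyme and no-compound control wells.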
SARS PLpro yeast – qHTS of Yeast-based Assay for SARS-CoV PLP | S. cerevisiae expressing SARS-CoV PLpro, growth rescue | Potency, µM (doses to about 32.9 µM), hits mostly activators | 0.19% of 330,000 active | AID 485353, 2010; calls by dose curve; further: nearly all actives have a fitted effect of over 55% in size
Sm TGR inh – qHTS Assay for the Inhibitors of Schistosoma Mansoni Peroxiredoxins. Schistosoma mansoni thioredoxin glutathione reductase (TGR), Q962Y6. purified TGR, DTNB reduction, TNB absorbance 405 nm. Potency, µM (titrated, usually from 114 µM), usual class: inhibitors. 3% of 360,000 active. AID 485364, 2010; further: nearly all actives have a fitted effect of over 60% in size
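Kinetic colorimetric format: TGR-catalysed, NADPH-driven DTNB reduction monitored via TNB absorbance. Enzyme dispensed at 20 nM; compound exposure 15 min at room temperature before reaction start.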
AmpC inh detg – qHTS Inhibitors of AmpC Beta-Lactamase (assay with detergent); AmpC hydrolysis of nitrocefin, absorbance 480 nm, 0.01% Triton; Potency, µM (titrated, usually from 114 µM), most hits filed as inhibitors; 0.041% of 370,000 active; AID 485294, 2010; further: nearly all actives have a fitted effect of over 25% in size
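20 mM phosphate pH 7.0 + 0.01% (detergent screen) or 0.0001% Triton X-100; 5.3 nM AmpC reagent; cpd preinc 15 min RT; nitrocefin (800 uM stock) to start; A480 q20 s × 4 min; Activity was normalised to no-enzyme and no-compound control wells.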
Pf growth 96h – Primary qHTS for delayed death inhibitors of the malarial parasite plastid, 96 hour incubation; P. falciparum luciferase reporter growth, 96 h; Potency, µM (doses to about 28.7 µM), most hits filed as inhibitors; 6.9% of 320,000 active; AID 504834, 2011
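Two parasite generations (96 h, 37 C, 5% CO2) of compound exposure in infected erythrocytes (0.05% parasitemia, 2% hematocrit). Luciferase-reporter P. falciparum; decreased luminescence indicates inhibited growth, aimed at apicoplast-acting delayed death.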
Numbers stand for hits; i = inactive; ? = inconclusive; nt = not tested or not shown; ! = a repeat was not active; [ ] = another dose, or the depositor's remark. Unless noted, the call rests on the fitted dose curve; in most records, active means well fitted curve in the direction sought with a large enough effect; inconclusive means small, poorly fitted or top-dose-only effect, or another doubt; inactive means no such curve, though single readings can be large; an effect the other way counts as inactive or inconclusive.

SMILES | Pf growth 48h | AmpC no deterg | SARS PLpro yeast | Sm TGR inh | AmpC inh detg | Pf growth 96h
CC(C)c1ccc(C(=O)Nc2cccnc2)cc1 | i | i | i | i | i | 10µM
COC(=O)[C@@H]1C[C@H]2CC[C@H](O)C[C@H]2N1Cc1ccccc1OS(=O)(=O)c1ccc(C)cc1 | 10.4µM | i | i | ? | i | ?
COC(=O)C1=C(c2ccccc2OCc2ccccc2)C[C@@H]2CC[C@H]1N2C(=O)NCCOc1ccc(OC)cc1 | 9.28µM | i | i | i | i | 1.31µM
CN(C)C(=O)COc1ccc(Br)cc1 | i | i | i | i | i | i
CC(=O)NCc1ccc(C(=O)CCl)cc1 | i | i | i | 11µM | ? | i
CCc1cccc2c(C(=O)COC(=O)/C=C/c3ccccc3OC)c[nH]c12 | ? | i | i | i | i | 13µM
CCCCSc1nc2sc3c(c2c(=O)n1-c1ccc(C)cc1)CCN(C)C3 | ? | i | i | i | i | ?
COc1ccc(S(=O)(=O)N2CCOCC2)cc1NC(=O)Cc1cccs1 | ? | i | i | i | i | ?
Cc1nccn1Cc1ccc(Cl)nc1 | 10µM | i | i | i | ? | ?
Cc1cccc(OCC(=O)OCc2cc(=O)n3nc(C4CC4)sc3n2)c1 | nt | nt | nt | i | i | nt
CCCC[N+]12CCC(CC1)C(=C(c1ccccc1)c1ccccc1)C2 | 1.31µM | i | i | i | i | 0.738µM
Cc1nn(-c2ccccc2)c(C)c1C(=O)NCc1ccc(F)cc1 | i | i | i | i | i | i
CC(C)N(CCCNC(=O)C1CCN(C(=O)c2cc3sccc3n2C)CC1)Cc1ccccc1 | ? | i | i | i | i | 12µM
O=C(NC1CC1)C1=C[C@H](c2csc3ccccc23)C[C@H](OCCCCO)O1 | ? | i | i | i | i | i
Cc1cccc(C)c1NC(=S)N/N=C1\CC2CC=CC12 (configuration not stated) | ? | i | i | i | i | 9.28µM
CCN(C(=O)COC(=O)/C=C/c1ccc(C)o1)c1c(N)n(Cc2ccccc2)c(=O)[nH]c1=O | i | i | i | 18µM | ? | i
COC(=O)C1=C(c2ccc(C(C)=O)cc2)C[C@@H]2CC[C@H]1N2C(=O)NCc1ccc(C(F)(F)F)cc1 | ? | i | i | i | i | ?
CCOc1ccc(OCCC(=O)N2CCN(S(=O)(=O)c3ccc(OCC)cc3)CC2)cc1 | ? | i | i | i | i | ?
COc1ccc(C2N(c3cc(C)on3)C(=O)C3CCCN32)cc1 (configuration not stated) | i[1.15 µM] | i | i | i | i | 3.3µM
Cc1cc(C)c(S(=O)(=O)/N=C2\C=C(NS(=O)(=O)c3ccccc3)C(=O)c3ccccc32)c(C)c1 | i | i | i | i | i | i
COC(=O)c1ccc(NC(=O)Cc2coc3cc(C)ccc23)cc1 | nt | nt | nt | i | i | nt
Cc1ccc(Cl)cc1N1CCN(C(=O)c2cc(S(=O)(=O)N3CCCCCC3)cn2C)CC1 | nt | nt | nt | i | i | nt
CCOc1ccc2nc(N(Cc3cccnc3)C(=O)c3ccco3)sc2c1 | nt | nt | nt | i | i | nt
O=C(NCc1ccccc1)C1=C[C@@H](c2csc3ccccc23)C[C@@H](OCCCCO)O1 | ? | i | i | i | i | ?
CC(C)(C)n1nnnc1CN(Cc1ccc(F)cc1)Cc1ccco1 | ? | i | i | i | i | ?
SMILES | Pf growth 48h | AmpC no deterg | SARS PLpro yeast | Sm TGR inh | AmpC inh detg | Pf growth 96h
CCOC(=O)c1c[nH]c2c3c(ccc2c1=O)CCCC3 | 0.33µM | i | i | i | ? | ?
O=c1c2ccccc2cnn1Cc1n[nH]c(=S)n1-c1ccccc1 | i | i | i | i | ? | i
CCCOc1nc2c(c(=O)n(C)c(=O)n2C)n1CC | i | i | i | i | i | 2.1µM
O=C(NC1CC1)C1=C[C@@H](c2coc3ccccc3c2=O)C[C@@H](OCCCCO)O1 | i | i | i | 44.7µM | i | i
COC(=O)CSc1nc2sc3c(c2c(=O)n1-c1ccc(OC)cc1)CCN(C)C3 | 6.6µM | i | i | i | i | 5.2µM
CC(C)(C)c1ccc(C(=O)CCCSC2=C(C#N)C(c3ccco3)C3=C(CCCC3=O)N2)cc1 (configuration not stated) | 6.6µM | i | i | 40µM | i | i
CS(=O)(=O)c1ccc(C(=O)Nc2nc(-c3ccco3)c(-c3ccco3)s2)cc1 | i | i | i | 3.5µM | i | i
C=CCc1ccc(O)c(-c2cc(CC=C)ccc2O)c1 | ? | i | i | 56µM | i | 3.7µM
CCOc1cc(CNc2ccc(N3CCCCC3)cc2)cc(Br)c1OCC(=O)NC(C)(C)C | ? | i | i | i | i | 13.1µM
Cc1ccc2cc(C(c3nnnn3C3CCCC3)N3CCOCC3)c(=O)[nH]c2c1C (configuration not stated) | ? | i | i | i | i | i
O=C(Nc1ccncc1)C1CCN(S(=O)(=O)c2ccccc2C(F)(F)F)CC1 | ? | i | i | i | i | 3.3µM
CC1Cc2cc(S(=O)(=O)NCc3ccc(F)cc3)ccc2N1C(=O)C1CCC1 (configuration not stated) | nt | nt | nt | i | i | nt
Cc1ccc(CN2C3=NCCCN3c3ccccc32)cc1 | 11.7µM | i | i | i | i | ?
CCN1CCN(C(c2cc3cccc(C)c3[nH]c2=O)c2nnnn2Cc2ccccc2)CC1 (configuration not stated) | ? | i | i | i | ? | i
CC/C(=N/N=C(\CC)c1ccccc1)c1ccccc1 | i | i | i | i | ? | ?
CN1CCN(S(=O)(=O)c2cccc(C(=O)N(Cc3nnc(-c4ccccc4Cl)o3)C3CC3)c2)CC1 | ? | i | i | ? | i | 15µM
CC(=O)c1ccc(N2CCN(C(=O)CCCn3c(=O)[nH]c4ccc(Br)cc4c3=O)CC2)cc1 | 10.4µM | i | i | i | i | ?
CCCCn1c(N)c(N(CCOC)C(=O)c2cc(-c3ccc(C)cc3)nc3ccccc23)c(=O)[nH]c1=O | ? | i | i | i | i | 11.7µM
O=C(O)CNC(=O)c1ccc(OC(F)F)cc1 | ? | i | i | i | i | i
CCOc1ccc(-c2nc3c(C#N)c[nH]n3c2NC2CCCC2)cc1 | nt | nt | nt | i | i | nt
COc1ccc(C)c2sc(NC(=O)C3=COCCO3)nc12 | i | 40µM | i | i | ? | i
Cc1cc(Cl)ccc1OC(C)C(=O)Nc1ccccc1N1CCOCC1 (configuration not stated) | 7.38µM | i | i | i | i | nt
